Measurements as given in PubChem BioAssay AID2202241 (National Center for Advancing Translational Sciences (NCATS), 2025).
The source made the active and inactive calls. No rule for the calls is given here. Square brackets hold non-standard residues; d marks the D form. Peptide text beside a SMILES is read from it. * marks the point of attachment. Dolaproine = CO[C@@H]([C@@H]1CCCN1)[C@@H](C)C(=O)O; Dil = CC[C@H](C)[C@H](NC)[C@@H](CC(=O)O)OC; NMe2Val = CC(C)[C@@H](C(=O)*)N(C)C; X1 = C[C@@H](N*)[C@@H](O)c1ccccc1; NMeV = CN[C@H](C(=O)O)C(C)C

experiment: Identification of antibody-drug conjugate (ADC) payloads which are substrates of ATP-binding cassette drug efflux transporters: cell line panel data; conditions: 99 cancer cell line panel, CellTiter-Glo viability, 48 h; stronger effect = lower value
Source text: Antibody-drug conjugates (ADCs) feature an antibody recognizing a specific protein joined to a potent toxic payload. Numerous antibody-drug conjugates have received FDA approval; however, clinical resistance arises. Resistance mechanisms include decreased expression or mutation of the antibody target, impaired payload release, or increased expression of ATP-binding cassette (ABC) efflux transporters associated with multidrug resistance. We therefore sought to characterize the activity of ADC payloads across a broad set of cancer cell lines. We performed a high-throughput screen with 27 common ADC payloads against a panel of 99 cell lines to assess sensitivity to various payloads. Duocarmycin DM and PNU-159682 were exquisitely toxic across the panel of cancer cell lines of varying origins. These findings highlight the potentially broad applicability of Duocarmycin DM and PNU-159682 as ADC payloads in future ADC development.
Compounds were sourced from Levena Biopharma (San Diego, CA), Selleck Chem (Houston, TX), ChemieTek (Indianapolis, IN), or Microsource Discovery Systems (Gaylordsville, CT). Cell line sources and culture conditions were as follows: CAL-27 (ATCC: CRL-2095) and Hs 766T (ATCC: HTB-134) were grown in DMEM media +10% FBS. RKO (ATCC: CRL-2577), A-427 (ATCC: […]), BT-20 (ATCC: HTB-19), Detroit562 (ATCC: CCL-138), HARA-B (Cytion: 300465), PA-1 (ATCC: CRL-1572), TCCSUP (ATCC: […]), UM-UC-3 (ATCC: CRL-1749), and WI-38 (ATCC: CCL-75) were grown in EMEM media +10% FBS. AGS (ATCC: CRL-1739) was grown in F12K media +10% FBS. JJN-3 (DSMZ: ACC 541) was grown in IMDM media +20% FBS. 769-P (ATCC: CRL-1933), 786-O (ATCC: CRL-1932), A-375 (ATCC: CRL-1619), A-431 (ATCC: CRL-1555), A-549 (ATCC: CCL-185), A2780 (Cytion: 300491), ACHN (ATCC: CRL-1611), BT-474 (ATCC: HTB-20), BT-549 (ATCC: HTB-122), CCRF-CEM (ATCC: CCL-119), Daudi (ATCC: CCL-213), HaCaT (Cytion: 300493), HCC38 (ATCC: CRL-2314), HCC827 (ATCC: CRL-2868), HCT15 (ATCC: CCL-225), HEL 92.1.7 (ATCC: TIB-180), Hs 352.Sk (ATCC: CRL-7250), Hs578T (ATCC: HTB-126), HT-1080 (ATCC: CCL-121), HuCC-T1 (Riken Bioresource Center: RCB1960), HuP-T3 (DSMZ: ACC 259), HuP-T4 (DSMZ: ACC 223), IM-9 (ATCC: CCL-159), JJ012 (Gift: Karina Galoian (University of Miami)), JM-1 (ATCC: CRL-10423), K-562 (ATCC: CCL-243), Kasumi-3 (ATCC: CRL-2725), KMS-12-BM (DSMZ: ACC 551), LOUCY (ATCC: CRL-2629), LoVo (ATCC: CCL-229), MCF-7 (ATCC: HTB-22), MDA-MB-231 (ATCC: HTB-26), MDA-MB-436 (ATCC: HTB-130), MDA-MB-468 (ATCC: HTB-132), MIA PaCa-2 (ATCC: CRL-1420), MM1.R (ATCC: CRL-2975), MM1.S (ATCC: CRL-2974), NALM-6 (ATCC: CRL-3273), NCI-H1299 (ATCC: CRL-5803), NCI-H1355 (ATCC: CRL-5865), NCI-H1395 (ATCC: CRL-5868), NCI-H1437 (ATCC: CRL-5872), NCI-H2122 (ATCC: CRL-5985), NCI-H2170 (ATCC: CRL-5928), NCI-H226 (ATCC: CRL-5826), NCI-H23 (ATCC: CRL-5800), NCI-H322M (NIH: NCI-60), NCI-H460 (ATCC: HTB-177), NCI-H522 (ATCC: CRL-5810), NCI-H929 (ATCC: CRL-3580), NIH 3T3 (ATCC: CRL-1658), OCI-M2 (DSMZ: ACC 619), OPM-2 (DSMZ: ACCC 50), OVCAR-3 (ATCC: HTB-161), OVCAR-4 (Gift: Phil Lorenzi MD Anderson), OVCAR-8 (Gift: Phil Lorenzi MD Anderson), Panc 10.05 (ATCC: CRL-2547), PANC-1 (ATCC: CRL-1469), Pfeiffer (ATCC: CRL-2632), PL45 (ATCC: CRL-2558), PSN1 (ATCC: CRL-3211), Raji (ATCC: CCL-86), RD (Gift: Mari Yohe NCI), RPMI-8226 (ATCC: CRM-CCL-155), RS4;11 (ATCC: CRL-1873), SK-BR-3 (ATCC: HTB-30), SK-MEL-28 (ATCC: HTB-72), SMS-CTR (Gift: Mari Yohe NCI), SNU-16 (ATCC: CRL-5974), SU-DHL-8 (ATCC: CRL-2961), SU.86.86 (ATCC: CRL-1837), SW1990 (ATCC: CRL-2172), SW403 (ATCC: CCL-230), SW480 (ATCC: CCL-228), SW579 (ATCC: HTB-107), T-47D (ATCC: HTB-133), T24 (ATCC: HTB-4), and U-937 (ATCC: CRL-1593.2) were grown in RPMI +10% FBS. U266B1 (ATCC: TIB-196) were grown in RPMI +15% FBS. ME-1 (ATCC: HB-119), MOLM-13 (DSMZ: ACC 554), AMO1 (DSMZ: ACC 538), MOLP-8 (DSMZ: ACC 569), MV4-11 (ATCC: CRL-9591), PL-21 (DSMZ: ACC 536), and L-363 (DSMZ: ACC 49) were grown in RPMI +20% FBS. […]

| SMILES | viability AUC |
| --- | --- |
| COc1cc2cc(c1Cl)N(C)C(=O)C[C@H](OC(=O)[C@H](C)N(C)C(=O)CCC(C)(C)S)[C@]1(C)OC1[C@H](C)C1C[C@@](O)(NC(=O)O1)[C@H](OC)/C=C/C=C(\C)C2 (stereo partly specified) | 777 (active) |
| COc1cccc2c1C(=O)c1c(O)c3c(c(O)c1C2=O)C[C@@](O)(C(=O)CO)CC3OC1CC(N2CCOC(OC)C2)C(O)C(C)O1 (stereo partly specified) | 666 (active) |
| CC[C@H](C)[C@@H]([C@@H](CC(=O)N1CCC[C@H]1[C@H](OC)[C@@H](C)C(=O)N[C@@H](Cc1ccccc1)C(=O)O)OC)N(C)C(=O)[C@@H](NC(=O)[C@H](C(C)C)N(C)C)C(C)C (NMe2Val-V[Dil][Dolaproine]F-OH) | 932 (active) |
| COc1cc2cc(c1Cl)N(C)C(=O)C[C@H](OC(=O)[C@H](C)N(C)C(=O)CCS)[C@]1(C)OC1[C@H](C)C1C[C@@](O)(NC(=O)O1)[C@H](OC)/C=C/C=C(\C)C2 (stereo partly specified) | 817 (active) |
| CC[C@H](C)[C@H](NC(=O)[C@H]1CCCCN1C)C(=O)N(C)[C@H](C[C@@H](OC(C)=O)c1nc(C(=O)N[C@@H](Cc2ccccc2)C[C@H](C)C(=O)O)cs1)C(C)C | 793 (active) |
| CC[C@H](C)[C@H](NC(=O)[C@H]1CCCCN1C)C(=O)N(C)[C@H](C[C@@H](OC(C)=O)c1nc(C(=O)O)cs1)C(C)C | 982 (active) |
| CC[C@H](C)[C@@H]([C@@H](CC(=O)N1CCC[C@H]1[C@H](OC)[C@@H](C)C(=O)N[C@H](C)[C@@H](O)c1ccccc1)OC)N(C)C(=O)[C@@H](NC(=O)[C@@H](NC)C(C)C)C(C)C (H-[NMeV]V[Dil][Dolaproine]-X1) | 816 (active) |
| COc1cc2cc(C(=O)N3C[C@@H](CCl)c4c3cc(O)c3ccccc43)[nH]c2c(OC)c1OC | 654 (active) |
| COc1cc2cc(c1Cl)N(C)C(=O)C[C@H](OC(=O)C(C)C)[C@]1(C)O[C@H]1[C@H](C)[C@@H]1C[C@@](O)(NC(=O)O1)[C@H](OC)C=CC=C(C)C2 | 756 (active) |
| CC[C@H](C)[C@@H]1NC(=O)CNC(=O)[C@H]2Cc3c([nH]c4cc(O)ccc34)S(=O)C[C@H](NC(=O)CNC1=O)C(=O)N[C@@H](CC(N)=O)C(=O)N1C[C@H](O)C[C@H]1C(=O)N[C@@H]([C@@H](C)[C@@H](O)CO)C(=O)N2 (stereo partly specified) | 992 (active) |
| CC[C@H](C)[C@@H]([C@@H](CC(=O)N1CCC[C@H]1[C@H](OC)[C@@H](C)C(=O)N[C@H](C)[C@@H](O)c1ccccc1)OC)N(C)C(=O)[C@@H](NC(=O)[C@H](C(C)C)N(C)C)C(C)C | 699 (active) |
